Measured values taken from PubChem BioAssay (Tox21).
Inconclusive results are not listed. Activity calls are given as the source filed them. Unless noted, calls come from the whole dose curve; as a rule, active = well fitted curve in the direction sought with a large enough effect in the repeat runs; inconclusive = weak or mixed curves; inactive = no such curve, though single readings can be large; an effect the other way counts as inactive or inconclusive.

How the values were obtained:
[1] = qHTS assay to identify small molecule antagonists of the retinoid-related orphan receptor gamma (ROR-gamma) signaling pathway - cell viability counter screen (AID 1159520); note: nearly all actives have a fitted effect of over 50% in size; note: potency is the fitted concentration of half-maximal effect; for activity, negative = cytotoxicity: % is set by controls: 0 for no effect and ±100 for the full control effect
Method in brief: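 Tet-on ROR gamma CHO cells (1,000/well) were plated 4 hr, given compounds in DMSO for 2 hr at 37 C, then induced with 1 uM final doxycycline for 16 hr. Viability was read as ATP by CellTiter-Glo luminescence after 30 min.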

[2] = molecular target: Nuclear receptor ROR-gamma (Homo sapiens) (UniProt P51449); assay: qHTS assay to identify small molecule antagonists of the retinoid-related orphan receptor gamma (ROR-gamma) signaling pathway (AID 1159521; note: nearly all actives have a fitted effect of over 50% in size; note: potency is the fitted concentration of half-maximal effect;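 for activity change, negative = inhibition: CHO cells with doxycycline inducible ROR-gamma driving an RORE luciferase reporter; top concentration of the series differs between compounds; % is set by controls: 0 for no effect and ±100 for the full control effect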)
Method in brief: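 CHO cells expressing RORγ under a TET-on promoter, luciferase under RORE control. Dox 1 uM final, 16 h; compounds added 2 h prior. Luminescence decrease measured.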

[3] = qHTS assay to identify small molecule agonists of the AP-1 signaling pathway - cell viability counter screen (AID 1159525; calls by dose curve; note: nearly all actives have a fitted effect of over 55% in size; note: potency is the fitted concentration of half-maximal effect)
Method in brief: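 Each titration point was normalised to DMSO and tetra n-octyl ammonium bromide controls. The read was Cell Titer Glo luminescence after 30 min at RT, following 5 h compound exposure of ME-180 AP-1-bla cells at 37 °C.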

[4] = qHTS assay to identify small molecule agonists of the RXR signaling pathway - cell viability counter screen (AID 1159529); note: nearly all actives have a fitted effect of over 50% in size; note: potency is the fitted concentration of half-maximal effect
Method in brief: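 Same-well viability check after the LiveBLAzer FRET read: CellTiter-Glo added, luminescence measured after 30 min at room temperature. Reporter HEK 293T cells had been treated with compounds for 16 hr following a 5 hr preincubation.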

[5] = qHTS assay to identify small molecule antagonists of the retinoic acid receptor (RAR) signaling pathway (AID 1159552; note: nearly all actives have a fitted effect of over 50% in size; note: potency is the fitted concentration of half-maximal effect)
Method in brief: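 Readout: luciferase luminescence, 30 min post-reagent at RT. Setup: C3RL4 RARE reporter cells, compounds plus retinol 1 uM final, 6 hr incubation at 37 C and 5% CO2.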

[6] = qHTS assay to identify small molecule agonists of the AP-1 signaling pathway (AID 1159526; calls by dose curve; note: % is set by controls: 0 for no effect and ±100 for the full control effect)
[7] = qHTS assay to identify small molecule antagonists of the retinoid acid receptor (RAR) signaling pathway - cell viability counter screen (AID 1159551); note: nearly all actives have a fitted effect of over 35% in size; note: potency is the fitted concentration of half-maximal effect; for activity change, negative = cytotoxicity: % is set by controls: 0 for no effect and ±100 for the full control effect
Method in brief: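 C3RL4 RARE-luciferase line; cpds + retinol 1 uM final, 6 h, 37 C/5% CO2; CellTiter-Glo ATP luminescence, 30 min RT.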

[8] = molecular target: Retinoic acid receptor RXR-alpha (Homo sapiens) (UniProt P19793); assay: qHTS assay to identify small molecule agonists of the RXR signaling pathway (AID 1159527; calls by dose curve; note: % is set by controls: 0 for no effect and ±100 for the full control effect; nearly all actives have a fitted effect of over 35% in size)
Method in brief: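 Beta-lactamase reporter assay, agonist format. Engineered HEK 293T line, charcoal-stripped FBS at 2%, overnight (16 hr) exposure, fluorescence at 460 and 530 nm after 405 nm excitation.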

[9] = qHTS assay to identify small molecule agonists of the peroxisome proliferator-activated receptor delta (PPARd) signaling pathway - cell viability counter screen (AID 743211); note: % is set by controls: 0 for no effect and ±100 for the full control effect; nearly all actives have a fitted effect of over 55% in size
Method in brief: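 Luminescent ATP viability assay (CellTiter-Glo, 30 min RT) in UAS-bla HEK293H cells carrying the PPAR delta reporter construct, 3000 cells/well, after a 17 h compound treatment at 37 C.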

[10] = qHTS assay to identify small molecule antagonists of the peroxisome proliferator-activated receptor delta (PPARd) signaling pathway - cell viability counter screen (AID 743213)
Method in brief: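 Same-well viability: cells pre-incubated 5 h, dosed with compound plus 300 nM L165041, kept 17 h at 37 C, FRET substrate 2 h RT, then CellTiter-Glo 30 min RT and luminescence.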

[11] = qHTS assay to identify small molecule agonists of the farnesoid-X-receptor (FXR) signaling pathway - cell viability counter screen (AID 743218); note: % is set by controls: 0 for no effect and ±100 for the full control effect; nearly all actives have a fitted effect of over 45% in size
Method in brief: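 Luminescence from CellTiter-Glo, read after 30 min at RT, reports viability of GeneBLAzer FXR-UAS-bla HEK 293T cells treated 16 h with compounds in the wells used for the beta-lactamase reporter.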

[12] = qHTS assay to identify small molecule antagonists of the farnesoid-X-receptor (FXR) signaling pathway - cell viability counter screen (AID 743221; active = well fitted cell-killing curve with a large enough effect in the repeat runs, not every such curve was filed as active)
Method in brief: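 In GeneBLAzer FXR-UAS-bla HEK 293T cells stimulated with 50 uM chenodeoxycholic acid (final), compounds acted for 16 h at 37 C. Viability was assessed afterwards by CellTiter-Glo luminescence.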

[13] = qHTS assay to identify small molecule antagonists of the vitamin D receptor (VDR) signaling pathway - cell viability counter screen (AID 743225)
Method in brief: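 Luminescent cell viability (CellTiter-Glo) in VDR-bla HEK 293T cells after 16 h compound exposure at 37C in the presence of 3 nM final 1-alpha,25-dihydroxy vitamin D3.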

Chain of Retinoic acid receptor RXR-alpha (Homo sapiens) (P19793 whole entry, looked up): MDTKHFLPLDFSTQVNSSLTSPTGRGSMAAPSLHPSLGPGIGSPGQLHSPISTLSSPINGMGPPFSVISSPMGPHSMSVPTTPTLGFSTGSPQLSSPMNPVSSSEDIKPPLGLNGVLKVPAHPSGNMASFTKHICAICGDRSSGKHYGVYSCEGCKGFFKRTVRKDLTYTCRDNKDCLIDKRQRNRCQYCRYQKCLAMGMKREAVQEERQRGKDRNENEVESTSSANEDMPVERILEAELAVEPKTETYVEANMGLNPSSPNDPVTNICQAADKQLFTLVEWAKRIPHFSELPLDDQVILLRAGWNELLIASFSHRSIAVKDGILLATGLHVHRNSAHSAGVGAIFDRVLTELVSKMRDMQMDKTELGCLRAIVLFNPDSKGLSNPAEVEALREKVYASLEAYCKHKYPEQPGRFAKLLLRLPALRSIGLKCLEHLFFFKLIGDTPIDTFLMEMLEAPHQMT

CCN(CC)c1ccc(N=Nc2ccccc2)cc1
inactive: Potency [1] | Potency [2] | Potency [3] | Potency [5]
active: Potency [4] 19.5 µM

O=C(NCc1ncc(C(F)(F)F)cc1Cl)c1c(Cl)cccc1Cl
inactive: Potency [1] | Potency [3] | Potency [6] | Potency [7]
active: Potency [2] 12.2 µM

Cc1ccc(C=O)cc1
inactive: Potency [1] | Potency [2] | Potency [3] | Potency [8] | Potency [4] | Potency [7]

C=COCCCC
inactive: Potency [1] | Potency [2] | Potency [3] | Potency [6] | Potency [4] | Potency [7] | Potency [5]

Nc1ccc2c(S(=O)(=O)O)cccc2c1S(=O)(=O)O
inactive: Potency [1] | Potency [2] | Potency [3] | Potency [8] | Potency [4] | Potency [7] | Potency [5]

CN1CC[C@H](c2c(O)cc(O)c3c(=O)cc(-c4ccccc4Cl)oc23)[C@H](O)C1
inactive: Potency [9] | Potency [10] | Potency [11] | Potency [12] | Potency [13] | Potency [3] | Potency [4]
active: Potency [1] 0.237 µM | Potency [2] 0.298 µM | Potency [5] 0.0668 µM

COc1cc2ncnc(Nc3cccc(Cl)c3)c2cc1OC
inactive: activity, negative = cytotoxicity [1] -2.63% [at 19 µM] | activity change, negative = inhibition [2] -11.5% [at 19 µM] | viability change, negative = cytotoxic [3] -9.86% [at 15.8 µM] | activation [8] -15.1% [at 15.8 µM] | activity change, negative = cytotoxicity [4] -0.839% [at 15.8 µM] | activity change, negative = cytotoxicity [7] 0.617% [at 19 µM]

COCCC(=O)OC
inactive: Potency [1] | Potency [2] | Potency [3] | Potency [8] | Potency [4] | Potency [7] | Potency [5]

NC(=O)C1CO1 (stereo not given)
inactive: Potency [1] | Potency [2] | Potency [3] | Potency [8] | Potency [7] | Potency [5]

CCn1c2ccccc2c2ccccc21
inactive: Potency [1] | Potency [2] | Potency [3] | Potency [8] | Potency [7] | Potency [5]

Cc1ccc(S(=O)(=O)C(I)I)cc1
active: Potency [1] 17.2 µM | Potency [2] 6.11 µM | Potency [3] 17.4 µM | Potency [4] 12.3 µM | Potency [7] 43.3 µM | Potency [5] 9.69 µM

O=C1C=CC(=O)N1c1cccc(N2C(=O)C=CC2=O)c1
active: Potency [1] 12.2 µM | Potency [2] 3.86 µM | Potency [3] 13.8 µM | Potency [4] 11 µM | Potency [7] 21.7 µM | Potency [5] 10.9 µM

N#CCCOCCC#N
inactive: Potency [1] | Potency [2] | Potency [3] | Potency [8] | Potency [4] | Potency [7] | Potency [5]

CC(C)=NNC(N)=S
inactive: Potency [1] | Potency [2] | Potency [3] | Potency [4] | Potency [7]

Brc1cc(Br)cc(Br)c1
inactive: Potency [1] | Potency [2] | Potency [3] | Potency [6] | Potency [4] | Potency [7]
